Measurements published in PubChem BioAssay AID602179 (National Center for Advancing Translational Sciences (NCATS), 2012).
About 360 (0.092%) of roughly 390,000 compounds were called active. Entries that show only a call come without a potency. Calls come from the whole dose curve; as a rule, active = well fitted inhibition curve with a large enough effect; inconclusive = small, poorly fitted or top-dose-only effect; inactive = no such curve, though single readings can be large or run the other way. The full list was thinned out, with actives kept by preference.

Molecular target: Isocitrate dehydrogenase [NADP] cytoplasmic (Homo sapiens) (UniProt O75874)
Experiment: qHTS for Inhibitors of mutant isocitrate dehydrogenase 1 (IDH1): qHTS; note: nearly all actives have a fitted effect of over 65% in size
Settings: IDH1-R132H enzyme, NADPH consumption, diaphorase/resazurin fluorescence; series mostly up to 76.6 µM
Source text: Unbiased genomic sequencing for 22 glioma genomes found recurrent mutation of isocitrate dehydrogenase 1 (IDH1) on chromosome 2q33-a gene encoding the cytosolic isoform of IIDH1associated with the tricarboxylic acid cycle (TCA) that catalyzes the oxidative decarboxylation of isocitrate, yielding alpha-ketoglutarate and CO2 via NADP+ to NADPH conversion. Subsequent studies confirmed the recurrent IDH mutations in up to 70% of secondary gliomas and in 10% of AML cases. […] This in effect defines IDH1 as an oncogene, and provides an extraordinary opportunity to discover chemical probes against mutant IDH1 that may translate into much needed new therapies for glioma and AML patients. […] NIH Chemical Genomics Center [NCGC] NIH Molecular Libraries Probe Centers Network [MLPCN] MLPCN Grant: DA032129 Assay Submitter (PI): Lenny Dang, Agios Pharmaceuticals
IDH1-R132H (0.5 ug/mL) was dispensed into black, solid-bottom 1536-well plates at 3 uL/well in 20 mM Tris-HCl (pH 7.5), 150 mM NaCl, 10 mM MgCl2, 4 mM beta-ME, and 0.05% protease-free BSA. Then, 23 nL of compounds or DMSO were delivered to each well using a pin tool. A pre-read was run on the Viewlux to identify fluorescent compounds (540 nm excitation filter, 598 nm emission filter, bodipy mirror and 2 second exposure). After 30 minutes of incubation with compound, 3 uL of substrate mix were dispensed (0.016 mM NADPH, 2 mM alpha-KG, 20 mM Tris-HCl (pH 7.5), 150 mM NaCl, 10 mM MgCl2, and 0.05% protease-free BSA). Plates were spun for 1 min at 1000xg and incubated at room temperature for 80 min. Then 1.5 uL of each detection reagent component for the coupling system were added (0.12 mg/mL diaphorase and 0.072 mM resazurin, each in 20 mM Tris-HCl (pH 7.5), 150 mM NaCl, 10 mM MgCl2, and 0.05% protease-free BSA ) The protein, substrate and two detection components were maintained at 4 °C throughout the screen. Additionally, the substrate and resazurin reagents were protected from light. The plates were measured on an Envision plate reader for fluorescence signal using a 540 nm excitation filter and 590 nm emission filter with 10 flashes. 1x and 0x (no-enzyme) IDH1-R132H enzyme control were used to normalize %Activity of identified inhibitors; 0x enzyme values corresponded to 100% Activity (full inhibition), while 1x IDH1-R132H enzyme values were used to normalize 0%Activity (no inhibition). Concentration-response curves were fitted to the signals arising from the resulting fluorescence. The concentration-effect curves were then classified based on curve quality (r2), response magnitude and degree of measured activity, and compounds were subsequently categorized based on their curve class. […] Keywords: isocitrate dehydrogenase, IDH1, IDH1-R132H, MLSMR, MLPCN, NIH Roadmap, qHTS, NCGC
Potency is the fitted concentration of half-maximal effect.

Sequence of Isocitrate dehydrogenase [NADP] cytoplasmic (Homo sapiens) (O75874 whole entry R132H, change not shown): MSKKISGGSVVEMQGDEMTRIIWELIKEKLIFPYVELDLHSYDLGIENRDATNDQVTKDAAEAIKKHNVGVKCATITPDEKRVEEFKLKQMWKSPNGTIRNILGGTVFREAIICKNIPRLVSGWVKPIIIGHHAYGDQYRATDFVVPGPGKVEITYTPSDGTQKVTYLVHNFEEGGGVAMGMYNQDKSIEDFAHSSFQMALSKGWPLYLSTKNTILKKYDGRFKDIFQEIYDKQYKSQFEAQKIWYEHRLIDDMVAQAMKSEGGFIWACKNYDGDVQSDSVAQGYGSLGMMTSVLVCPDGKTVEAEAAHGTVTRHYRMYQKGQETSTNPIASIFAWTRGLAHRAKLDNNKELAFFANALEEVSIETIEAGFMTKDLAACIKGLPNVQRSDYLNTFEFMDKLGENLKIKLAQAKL

Row | Compound | Potency
1 | CCN(CCCNC(=O)Cn1ncc2c3ccccc3n(C)c2c1=O)Cc1ccccc1 | inactive
2 | CCC(=O)Nc1cccc(C(=O)OCc2cc(=O)n3nc(CC)sc3n2)c1 | inactive
3 | CCOc1ccc(N(CC)S(=O)(=O)N2CCCC(C(=O)NCc3ccc(SC)cc3)C2)cc1 (stereo unspecified) | inactive
4 | COc1ccc(C(=O)Nc2ccc(-n3nncc3-c3ccccc3)cc2)cc1OC | inactive
5 | CCOC(=O)c1ccc(NC(=O)CCS(=O)(=O)c2ccc(C)cc2)cc1 | inactive
6 | COc1ccc(C(CCN(Cc2ccc(OC)c(OC)c2)C(=O)CCl)c2ccccc2)cc1 (stereo unspecified) | 36.9 µM (active)
7 | COc1ccc(NC(=O)Cn2cc(C(=O)c3ccncc3)c(=O)c3cc(C)ccc32)cc1Cl | inactive
8 | COc1ccc(Cl)cc1NC(=O)CSc1nc2ccccc2c2nc(-c3ccccc3)nn12 | inactive
9 | COCCNC(=O)c1ccc2c(c1)N(Cc1cccc(Cl)c1)C(=O)c1ccccc1S2(=O)=O | inactive
10 | COc1ccc(CNC(=O)CCc2c(C)nn(-c3ccc(N4CCCC4)nn3)c2C)cc1 | inactive
11 | CSc1ncc(C(=O)NCc2ccccc2Cl)c(C(F)(F)F)n1 | inactive
12 | CCn1c(=O)cc(OCC(=O)Nc2cc(Cl)c(OC)cc2OC)c2ccccc21 | inactive
13 | Cc1ccc(NC(=O)CSc2nnc3[nH]c(=O)cc(C)n23)cc1Cl | inactive
14 | COc1cccc(CNC(=O)C(NS(=O)(=O)c2ccc3nc(C)sc3c2)C(C)C)c1 (stereo unspecified) | inactive
15 | CCCCOc1ccc(CN2C(=O)C(=O)c3cc(Br)cc(C)c32)cc1OC | 28.2 µM (active)
16 | Cc1ccc(-c2cc(-c3coc4ccccc4c3=O)c3c(n2)-c2cc(Cl)ccc2OC3)cc1 | inactive
17 | CCOc1cc(C2C(C(=O)OC)=C(C)NC3=C2C(=O)c2ccccc23)ccc1O (stereo unspecified) | inactive
18 | Cn1c(COc2ccc(Cl)cc2)nc2ccccc2c1=O | 52.1 µM (active)
19 | COc1ccc(S(=O)(=O)NCc2cccn2Cc2cccc(C)c2)cc1 | inactive
20 | Cc1ccc(CNC(=O)CSc2c3c(nc4cc(Cl)ccc24)CCCC3)cc1 | inactive
21 | Cc1cc(C)c2oc(C(=O)Nc3ccc(S(=O)(=O)N(C)c4ccccc4)cc3)cc(=O)c2c1 | inactive

Row | Compound | Potency
22 | CCOC(=O)c1ccc(NC(=O)Cn2c(=O)n(-c3ccc(C)cc3)c(=O)c3c2cnn3C)cc1 | inactive
23 | CCC1(C)CC(=O)c2c(ccc3oc(C(=O)Nc4ccc(C(C)=O)cc4)c(C)c23)O1 (stereo unspecified) | inactive
24 | COc1ccccc1CCNC(=O)c1cccn1-c1nnc(N2CCCCC2)s1 | inactive
25 | CCOC(=O)c1cccc(NC(=O)Cn2cnc3nc4c(cc3c2=O)CCCC4)c1 | inactive
26 | O=C(NCC(c1cccnc1)N1CCc2ccccc21)c1cccc(C(F)(F)F)c1 (stereo unspecified) | inactive
27 | CCOc1cccc(NC(=O)c2ccc(F)c(S(=O)(=O)N(CC)c3cccc(C)c3)c2)c1 | inactive
28 | CCOc1ccc(CNC(=O)c2ccc3c(c2)nnn3C2CCCC2)cc1 | inactive
29 | Cc1ccc(O)c(NC(=O)c2cc(-c3ccc(F)cc3)no2)c1 | inactive
30 | COC(=O)c1c(-c2ccsc2)oc2ccc(-c3cc(OC)c(OC)c(OC)c3)cc12 | inactive
31 | CCN(CCCCOC(=O)c1ccc(OC)c(OC)c1)C(C)Cc1ccc(OC)cc1 (stereo unspecified) | inactive
32 | COc1ccc(N2C(=O)CSC23C(=O)N(Cc2cccc(F)c2)c2ccccc23)cc1Cl (stereo unspecified) | inactive
33 | COc1ccccc1OCCCn1c(-c2ccc(Cl)cc2)nc2ccccc2c1=O | inactive
34 | Cc1ccc(-c2nnc(Nc3cccc(Br)c3)c3ccccc23)cc1S(=O)(=O)NCC1CCCO1 (stereo unspecified) | inactive
35 | Cc1nn(-c2ccc(N3CCCCC3)nn2)c(C)c1CCC(=O)NCc1ccccc1F | inactive
36 | COC(=O)c1sc2ncccc2c1-n1c(C)ccc1C | inactive
37 | O=C(NC(Nc1nc2ccc([N+](=O)[O-])cc2s1)(C(F)(F)F)C(F)(F)F)c1ccccc1 | 9.27 µM (active)
38 | CC(C)c1ccc(Cn2c(COc3ccccc3)nc3ccccc32)cc1 | inactive
39 | Cc1ccc(CN2CCC(CNC(=O)c3cnn(-c4ccc(C)cc4)c3C3CCN(C(=O)OC(C)(C)C)CC3)CC2)cc1 | inactive
40 | COc1cccc(-n2ccn(CC(=O)NCc3ccc(C)cc3)c(=O)c2=O)c1 | inactive
41 | COc1cc2nc(SCC(=O)Nc3ccccc3F)n3nc(-c4ccccc4)nc3c2cc1OC | inactive
42 | COc1cc(NC(=O)CSc2nc3nc(C)c(Cc4ccc(C)cc4)c(C)n3n2)cc(OC)c1OC | inactive

Row | Compound | Potency
43 | O=C(CSc1nc(=O)[nH]c2c1CCCC2)Nc1cc(C(F)(F)F)ccc1Cl | inactive
44 | Cc1cc(N2CCN(c3cccc(C(F)(F)F)c3)CC2)n2nc(-c3ccccc3)nc2n1 | inactive
45 | Cc1ccc(CNS(=O)(=O)c2ccc(C(=O)N(C)C)s2)cc1 | inactive
46 | Cn1c(=O)nc2n(-c3ccc(Br)cc3)c3cccc(Cl)c3cc-2c1=O | inactive
47 | Cc1nc2sc(C)c(C)n2c(=O)c1S(=O)(=O)NCCc1ccc(Cl)cc1 | inactive
48 | Cc1cc(C)cc(OCC(=O)Nc2nc(-c3ccc(F)cc3)ns2)c1 | inactive
49 | COc1ccc(Cl)cc1NC(=O)CCn1c(=O)c2cccn2c2ccccc21 | inactive
50 | CC1CN(C(=O)N2CCC(C(=O)NCc3cccs3)CC2)c2ccccc2O1 (stereo unspecified) | inactive
51 | COc1cc(C(=O)N(Cc2ccc(C(C)C)cc2)C2CCS(=O)(=O)C2)cc(OC)c1OC (stereo unspecified) | inactive
52 | CCOC(=O)c1c(C)oc2nc(C)nc(N(CC(C)C)CC(C)C)c12 | inactive
53 | Cc1ccc2nc(/C(C#N)=C/c3ccc(-c4ccc(C(=O)OC(C)C)cc4)o3)[nH]c2c1 | inactive
54 | CCOc1ccc2nc(N3CCC(C(=O)Nc4cc(C)ccc4C)CC3)sc2c1 | inactive
55 | COc1ccccc1NC(=O)CSc1oc(-c2ccco2)nc1S(=O)(=O)c1ccc(Br)cc1 | inactive
56 | Cc1ccc(C)c(Cn2c(C)c(CNCc3ccc(F)cc3)c(C(=O)O)c2C)c1 | inactive
57 | N#Cc1ccc(-c2cccs2)nc1SCc1ccc(Br)cc1 | inactive
58 | O=C(C1CC1)N1CCc2cc(Br)cc(S(=O)(=O)N3CCN(c4ccccc4F)CC3)c21 | inactive
59 | Cc1ccc(CSc2nc3cccnc3n2Cc2ccc(C(=O)NC3CC3)cc2)cc1 | inactive
60 | COc1ccc(-c2nc(C)c(CCNC(=O)c3ccc(C(F)(F)F)cc3)s2)cc1OC | inactive
61 | CCc1ccc(S(=O)(=O)c2nnn3c2nc(N2CCN(CC)CC2)c2sccc23)cc1 | inactive
